Compound activity from PubChem BioAssay.
PKM2 inh: inhibitors of human pyruvate kinase M2; P14618; purified PKM2, ATP generation, Kinase-Glo luminescence; Potency, µM (top dose mostly 57.5 µM), for the others: top-dose activity change, negative = inhibition, actives largely listed as inhibitors; actives 0.058% (n = 260,000); AID 1634; active means well fitted inhibition curve with a large enough effect; further: nearly all actives have a fitted effect of over 60% in size
Target sequence (P14618 whole entry, looked up): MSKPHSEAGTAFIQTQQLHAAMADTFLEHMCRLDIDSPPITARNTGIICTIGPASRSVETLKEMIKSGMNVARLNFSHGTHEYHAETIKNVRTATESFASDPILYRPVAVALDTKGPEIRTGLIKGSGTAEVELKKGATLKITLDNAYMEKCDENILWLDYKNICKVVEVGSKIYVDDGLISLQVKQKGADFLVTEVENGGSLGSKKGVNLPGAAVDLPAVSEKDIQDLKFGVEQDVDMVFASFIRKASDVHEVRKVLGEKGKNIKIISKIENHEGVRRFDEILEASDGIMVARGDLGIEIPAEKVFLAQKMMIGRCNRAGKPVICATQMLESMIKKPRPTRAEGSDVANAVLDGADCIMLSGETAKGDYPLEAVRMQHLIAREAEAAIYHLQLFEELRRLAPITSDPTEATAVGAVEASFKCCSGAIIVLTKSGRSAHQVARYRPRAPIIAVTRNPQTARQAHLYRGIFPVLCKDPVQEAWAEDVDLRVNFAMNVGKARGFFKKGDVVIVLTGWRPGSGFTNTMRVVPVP
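Coupled luciferase luminescence (Kinase-Glo) detects ATP generated from 0.1 mM ADP and 0.5 mM PEP in imidazole buffer pH 7.2 with KCl, MgCl2; 1 h at room temperature. Enzyme at intermediate activity; normalized to uninhibited and no-enzyme controls.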
Starred values were filed as active, the others as inactive; [ ] = dose if it differs, or a comment. Only a selection was taken, and hits are over-represented in it overall. Potency means the concentration at half of the fitted maximal effect.

SMILES	PKM2 inh
Cc1cc(C)c(S(=O)(=O)N2CCN(C(=O)CCn3nc(C)c(C)c3C)CC2)c(C)c1	79.7%
Cc1ccc(C(=O)/C=C/C(=O)c2ccc(C)cc2)cc1	54.3%
COc1cccc(NC(=O)CSc2nnc(C)s2)c1	41.6%
CCN1/C(=C/c2ccc3cc(C)ccc3[n+]2CC)Sc2ccccc21	4.47µM*
O=CN/C=C/c1cc(O)ccc1O	10µM*
Cc1cccc(/C(N)=N/OC(=O)c2ccc3c(c2)OCO3)c1	11.2µM*
CC(=O)Nc1sc(N/N=C\c2ccccc2F)nc1-c1cccs1	50.9%
Cc1nnc(NC(=O)CSc2nc3c(c(=O)n(C)c(=O)n3C)n2C(C)C)s1	48.0%
CN(C)S(=O)(=O)c1cccc(NC(=O)CSc2cccc3cccnc23)c1	43.6%
O=C(COc1ccccc1F)Nc1ccc(S(=O)(=O)Nc2nccs2)cc1	49.5%
CCN=C1S/C(=C\c2cc(Br)c(O)c(OC)c2)C(=O)N1CC	2.3%
COc1ccc(/C=N/Nc2nccnc2Cl)cc1	12.6µM*
COCc1cc(C)nc(OCC(=O)N/N=C/c2ccc(C)o2)c1C#N	31.8%
CC(NC(=O)Cn1nnc(-c2ccncc2)n1)c1ccccc1 (stereo unspecified)	-4.0%
Cc1nn(CCC(=O)N2CCN(S(=O)(=O)c3ccccc3)CC2)c(C)c1C	83.4%
COCCNC(=O)C(c1ccc(Cl)cc1)N(C(=O)Cn1nnc2ccccc21)c1cccnc1 (stereo unspecified)	77.0%
Cc1ccc(C)c(CSc2ccc3nnc(-c4ccccn4)n3n2)c1	7.0%
COc1ccc2nc(/N=C/c3c(C)[nH]n(-c4ccc(C)cc4)c3=O)sc2c1	14.1µM*
CC(C)c1nc2sc(C(=O)O)c(N)c2c2c1CCCC2	81.5%
O=C(NCCc1ccccc1)c1c(O)c2ccccc2[nH]c1=O	35.6%
COC(=O)c1cc(-c2ccc(C)o2)nc2ccccc12	55.8%
C=CCn1c(SCC(N)=O)nc2scc(-c3ccc(C)o3)c2c1=O	74.0%
CC1(C)CC2(CC(c3ccccc3F)c3ccc(O)c(O)c3O2)NC(=S)N1 (stereo unspecified)	63.5%
CCOC(=O)c1[nH]c2ccccc2c1N=CN(CC)CC	-3.3%
CC(C)(C)OC(=O)NCCCCCc1nnc(SCC(=O)Nc2cccc(Cl)c2)o1	111.6%
SMILES	PKM2 inh
COc1ccccc1N/C=C/C(=C(C#N)C#N)N(C)C	0.1%
Cc1ccc(S(=O)(=O)N(C)CC(=O)N/N=C/c2ccc(C)o2)cc1	34.3%
COc1cc(F)ccc1S(=O)(=O)n1c(C)nc2ccccc21	-2.0%
Cc1cccc(NC(=O)c2onc3c2CCCC3)n1	12.6µM*
COc1ccc([N+](=O)[O-])cc1NC(=O)COC(=O)c1ccc(O)cc1	-5.3%
CC(=O)Oc1ccc(C(=O)Nc2cccc(C(=O)c3cccc(NC(=O)c4ccc(OC(C)=O)cc4)c3)c2)cc1	32.2%
O=C(O)c1ccccc1NS(=O)(=O)c1cccc(-n2sc3ccccc3c2=O)c1	-50.8%
CC(=O)c1ccc(S(=O)(=O)Nc2ccc(-c3cn4c(n3)SCC4)cc2)cc1	42.8%
C=CCn1c(COc2ccccc2OC)nc2ccccc21	57.6%
COc1ccc(-c2nn(-c3ccccc3)cc2/C=N/NS(=O)(=O)c2ccccc2)cc1	0.7%
Cc1ccc(C=C2C(=O)c3ccccc3C2=O)o1	14.1µM*
CCOc1ccc(C(=O)Nc2cc(C)ccn2)cc1	14.1µM*
O=C(Nc1ccc2oc(-c3ccccc3F)nc2c1)c1ccc2c(c1)OCCO2	4.5%
COc1ccc(C(=O)/C=C/C(=O)N(CC(=O)NC2CCCCC2)Cc2ccc(F)cc2)c(O)c1	73.8%
Cc1ccc(C(=O)O/N=C(\N)c2nonc2N)cc1	12.6µM*
Cc1ccc(C(=O)O/N=C(\N)c2ccccn2)cc1	5.62µM*
CC1C/C(=C/c2ccccn2)C(=O)/C(=C/c2ccccn2)C1 (stereo unspecified)	41.2%
Cc1ccc(C(=O)N2CCN(C(=O)c3ccc(C)cc3)C2)cc1	70.4%
CC(=O)c1ccc(OC(C)C)c(CN2CCCCC2)c1	35.5%
COc1ccc(S(=O)(=O)Nc2nc3c(s2)CCCC3)cc1	90.5%
COc1ccc(NC(=O)c2ccccn2)cc1	14.1µM*
CCOC(=O)CSc1nc2c(sc3ccc([N+](=O)[O-])cc32)c(=O)n1Cc1ccco1	38.6%
Clc1ccc(C2=NNC(=NCc3ccc4c(c3)OCO4)SC2)cc1	59.3%
Cc1cc(C)c2c(N)c(-c3nc4ccccc4[nH]3)sc2n1	54.7%
COc1cc(C(c2nnnn2C(C)(C)C)N2CCN(c3nc4ccccc4s3)CC2)ccc1O (stereo unspecified)	83.3%
SMILES	PKM2 inh
CC(C)c1ccc2oc3nc(N)c(C(=O)O)cc3c(=O)c2c1	14.1µM*
COc1ccc(C2=CC(=O)C=CC2=O)cc1	17.8µM*
CC(=O)Nc1nnc(-c2ccccn2)o1	-1.7%
C=CCOC(=O)C1=C(C)NC(=O)NC1c1cc(Cl)cc(Cl)c1OC (stereo unspecified)	48.0%[11.5 µM]
CCN1CCN(S(=O)(=O)c2ccc(Cl)c(C(=O)NC(C)(C)C)c2)CC1	36.3%
Cc1ccc(Nc2cc(C)c3c(O)cccc3n2)cc1C	3.0%
COc1cccc(NC(=O)CSc2nnc3cc(C)nc(N)n23)c1	134.8%
Cc1c(C(=O)N2CCOCC2)c(S(=O)(=O)Nc2ccc(OC(F)(F)F)cc2)c(C)n1C	-2.0%
CC(NC(=O)/C=C/c1ccco1)c1nc2ccccc2n1Cc1cccc(Cl)c1 (stereo unspecified)	40.4%
CCCNC(=O)c1cc(S(=O)(=O)N2CCCCC2)c[nH]1	5.8%
O=C(NNC(=O)c1cc2cc(Br)ccc2oc1=O)c1ccc(O)cc1O	53.8%
O=C1COc2cc(S(=O)(=O)CCC(=O)N3CCCCC3)c(Cl)cc2N1	37.5%
CCc1nnc(NC(=O)CSc2nnc(-c3ccc(NS(=O)(=O)c4ccccc4)cc3)o2)s1	82.5%
Cn1cnnc1Sc1cc(N2CCN(S(=O)(=O)c3ccc4ccccc4c3)CC2)ccc1[N+](=O)[O-]	73.2%
c1ccc2c(c1)Cc1cc3cc4c(cc3nc1-2)OCO4	8.91µM*
COc1cccc(CNC(=O)C2CCN(S(=O)(=O)c3ccc4c(c3)OCCO4)CC2)c1	64.1%
COc1ccc(S(=O)(=O)N2CCc3cc(OC)c(OC)cc3C2)cc1	91.3%
CS(=O)(=O)c1ccc(NCCc2ccc(S(N)(=O)=O)cc2)c([N+](=O)[O-])c1	57.0%
O=[N+]([O-])c1ccc(NCCCNS(=O)(=O)c2ccc(Cl)cc2)c(Cl)c1	110.7%
O=C(NCc1ccco1)c1cc2ccc(O)cc2oc1=O	11.2µM*
CCC(=O)Oc1ccc(C(=O)Nc2ccc3c(c2)OCO3)cc1	14.1µM*
CSc1ccc(S(=O)(=O)N2CCC(C(=O)NCc3ccccn3)CC2)cc1	34.8%
Cc1cccc(C)c1NC(=S)N/N=C/c1ccccc1C(=O)O	-4.4%
O=C(NCCN1CCN(c2ccccc2)CC1)Nc1cccc(Cl)c1	-2.6%
COc1ccc2c(c1OC)C(=O)OC2N1C(=O)CC[C@H]1C(=O)Nc1ccc(F)cc1F (stereo partly specified)	-5.2%
SMILES	PKM2 inh
O=[N+]([O-])c1ccc2c(OCc3nnc(-c4ccccc4Br)o3)ncnc2c1	43.3%
Cc1ccc(NC(=S)N2CCN(S(=O)(=O)c3ccc(C)cc3)CC2)cc1	34.1%
CNS(=O)(=O)c1ccc2c(c1)oc(=O)c1cc(S(=O)(=O)NC)ccc12	104.5%
COCC(=O)OCC(=O)Nc1ccc(Cl)cc1[N+](=O)[O-]	76.4%
Cc1ccc(C(=O)O/N=C(\N)c2ccccn2)c(C)c1	7.94µM*
O=[N+]([O-])c1cc2c(c(CSc3nnnn3-c3ccc(O)cc3)c1)OCOC2	37.3%
